HRas wt GTP – modulators of GTP binding to HRas wildtype, primary screen, biochemical, bead-based flow cytometry, multiplex; GST-Ras wt beads, Bodipy-FL-GTP binding; actives lie on both sides; GTP binding activity, % at 10 µM; 0.14% of 190,000 active; AID 759, 2007;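 active = GTP binding activity at least 20% away from the 100% baseline, either lowered as inhibitor or raised as activator; inconclusive = flagged as likely green fluorescent, judged across all proteins in the well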;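 also: 0% = unlabeled GTP competition control and 100% = no-compound control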
Target sequence (P01112 whole entry, looked up): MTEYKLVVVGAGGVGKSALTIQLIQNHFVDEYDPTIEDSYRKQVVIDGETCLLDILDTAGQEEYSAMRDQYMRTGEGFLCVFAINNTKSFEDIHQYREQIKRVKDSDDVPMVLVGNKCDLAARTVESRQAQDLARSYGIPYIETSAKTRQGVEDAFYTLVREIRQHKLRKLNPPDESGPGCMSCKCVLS
Rab7 wt GTP bind – modulators of GTP binding to Rab7, primary screen, biochemical, wildtype, multiplex bead flow cytometry | GST-Rab7 beads, fluorescent GTP binding; actives lie on both sides; untreated = 100%, excess cold GTP = 0% | GTP binding activity (percent of control), % at 10 µM | 0.055% of 190,000 active | AID 758, 2007;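 active = fluorescent GTP binding to Rab7 beads changed by at least 20 points from the 100% baseline, either direction, mostly lower; inconclusive = compound itself probably fluorescent, or too few beads counted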;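 also: median green fluorescence of bound Bodipy-FL-GTP per Rab7 bead population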
Rab2 wt GTP – modulators of GTP binding to Rab2A wildtype, primary screen, biochemical, dog, bead-based flow cytometry, multiplex; Ras-related protein Rab-2A (Canis lupus familiaris), P61105; GST-Rab2 wt beads, Bodipy-GTP binding; GTP binding activity, % at 10 µM; 0.19% of 190,000 active; AID 760, 2007;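 active = GTP binding activity at least 20 points away from 100%, either lowered or raised; inconclusive = signal likely due to the compound's own green fluorescence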;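 also: 0% = beads with excess unlabeled GTP and 100% = no-compound control corrected for plate trend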
Rac1 wt modul – wildtype Rac1 GTP binding modulators, primary screen, biochemical, GST-Rac1 beads, flow cytometry, multiplex; Ras-related C3 botulinum toxin substrate 1 (Homo sapiens), P63000; fluorescent GTP binding; actives lie on both sides; 0 = cold GTP competed, 100 = untreated; GTP binding activity (% of control), % at 10 µM; 0.27% of 190,000 active; AID 757, 2007;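 active = GTP binding activity at least 20 points away from the 100% control level, either lower or higher; inconclusive = compound flagged as likely green fluorescent, judged across all proteins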
Rac1 act GTP bind – GTP binding modulators of activated mutant Rac1, primary screen, biochemical, bead-based flow cytometry, multiplex, fluorescent GTP; Ras-related C3 botulinum toxin substrate 1 (Homo sapiens), P63000; GST-Rac1 activated beads; actives lie on both sides; 100% means binding = to untreated wells; percent activity (GTP binding), % at 10 µM; 0.11% of 190,000 active; AID 764, 2007;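 active = GTP binding at least 20 percentage points away from the 100% baseline, in either direction, so actives lie on both sides; inconclusive = Compound likely fluorescent itself, or too few beads counted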
Cdc42 wt – modulators of GTP binding to wildtype Cdc42, primary screen, biochemical, multiplex bead flow cytometry, Bodipy-GTP. 0.2% of 190,000 active. AID 761, 2007. percent activity (GTP binding), % at 10 µM. GST-Cdc42 beads; actives lie on both sides;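 active = percent activity GTP binding at least 20 points away from the 100% baseline, either down as inhibitor or up as activator; inconclusive = compound flagged as likely green fluorescent from well-wide comparison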;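 also: median bead fluorescence of bound Bodipy-FL-GTP at 100 nM; 0% = excess unlabeled GTP control and 100% = no compound control; below 100% means less GTP binding so inhibitor and above means activator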
Target sequence (P60953 whole entry, looked up): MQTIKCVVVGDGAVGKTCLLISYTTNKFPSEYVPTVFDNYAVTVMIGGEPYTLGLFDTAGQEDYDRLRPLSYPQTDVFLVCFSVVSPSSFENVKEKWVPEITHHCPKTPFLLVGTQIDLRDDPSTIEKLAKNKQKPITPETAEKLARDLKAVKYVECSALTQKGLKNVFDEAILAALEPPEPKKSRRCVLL
* hit, by the source's call; ? = inconclusive; [ ] = dose if it differs, or a comment. Compounds with a hit are over-represented: about 0.37% of the library has one in this group of screens.

SMILES	HRas wt GTP	Rab7 wt GTP bind	Rab2 wt GTP	Rac1 wt modul	Rac1 act GTP bind	Cdc42 wt
Cc1nc2ccc(Cl)cc2c(-c2ccccc2Cl)c1CC(=O)O	90	92	86	87	88	82
Cc1ccc(N2C(=O)CC(Nc3ccc(Cl)c(S(=O)(=O)N(C)C)c3)C2=O)c(C)c1 (configuration not stated)	95	95	95	96	96	96
COc1ccc(-c2cc(C#N)nc(N3CCNCC3)n2)cc1	125*[activator]	113	127*[activator]	131*[activator]	131*[activator]	131*[activator]
COc1ccc(-c2noc(CCC(=O)N3CCN(c4cc(C)ccc4C)CC3)n2)cc1	82	85	78*	82	75*	80
C/C(=N\Nc1cc(C)nc(-c2ccccc2)n1)c1cccc([N+](=O)[O-])c1	88	89	84	73*	86	82
Cc1ccc(-n2c(SCc3cc(=O)n4ccsc4n3)nnc2-c2cccnc2)c(C)c1	109	108	118	163*[activator]	120*[activator]	146*[activator]
Cc1cc(NC(=O)COC(=O)c2ccco2)no1	97	94	93	96	93	100
COCCOC(=O)c1c(C)oc2ccc(OC(=O)c3ccc4c(c3)OCO4)cc12	83	79*	76*	75*	73*	77*
CCC(=O)Nc1nc(-c2ccc3c(c2)OCCO3)cs1	100	102	101	103	100	103
CN(C)c1cc[n+](CC(=O)Nc2ccc(Oc3ccccc3)cc2)cc1	98	104	100	99	98	97
CCOC(=O)Cn1c(=O)c2c(nc(N3CCCCC3)n2C)n(C)c1=O	109	107	109	142*[activator]	111	123*[activator]
CCNS(=O)(=O)c1ccc2c(c1)NCC2	99	99	97	101	99	101
Cc1ccc(Sc2ncccc2C(=O)O)c(C)c1	123*[activator]	106	124*[activator]	135*[activator]	127*[activator]	126*[activator]
Oc1ccc(C2=Nn3c(nnc3-c3ccco3)SC2)cc1O	47*	70*	47*	51*	65*	49*
COc1ccccc1CNC(=O)CSc1ccc(-c2cccc([N+](=O)[O-])c2)nn1	99	104	98	101	98	101
COCCCNc1c2c3c(cccc3[nH]c1=O)C(=O)c1ccccc1-2	84	87	82	84	90	86
COc1ccc(CNc2nc3c(c(=O)n(Cc4ccc(Cl)cc4)c(=O)n3C)n2C)cc1	82	85	78*	83	80	79*
O=C(NCc1cccnc1)c1cccn2c(=O)c3sccc3nc12	87	91	82	76*	86	87
COc1ccc(C(C)=O)cc1COC(=O)c1ccc(S(=O)(=O)N(C)C)cc1	100	107	101	100	96	98
Cc1ccc(/C=N/NC(=O)C2CCN(Cc3ccc(F)cc3Cl)CC2)o1	99	78*	100	102	101	104
COc1cc2[nH]c(=O)n(CCC(=O)NCCC(C)C)c(=O)c2cc1OC	101	101	100	107	98	103
NC(=S)N=Nc1c(O)[nH]c2ccc(F)cc12	76*	85	74*	76*	89	84
CO/N=C(\C(=O)O)c1csc(NN=C(C)C)n1	97	97	94	97	94	92
COc1ccccc1CC(=O)NCCc1ccc(S(N)(=O)=O)cc1	103	100	103	111	102	108
CC1=C(C#N)c2nc(N)c(C#N)c(C)c2/C1=C\c1ccc(-c2ccccc2C(=O)O)o1	81	88	76*	75*	81	78*
SMILES	HRas wt GTP	Rab7 wt GTP bind	Rab2 wt GTP	Rac1 wt modul	Rac1 act GTP bind	Cdc42 wt
O=C(O)c1cc(N2N=C(C(F)(F)F)/C(=C/C=C/c3ccco3)C2=O)ccc1Cl	85	90	83	84	76*	79*
O=C(COc1ccccc1[N+](=O)[O-])Nc1cc(Cl)ccc1C(=O)O	85	92	83	87	79*	80
O=C(O)Cc1coc2cc3c(cc12)CCC3	88	79*	89	88	87	91
COC(=O)c1ccccc1NC(=O)CSCC(=O)Nc1ccccc1OC	95	76*	95	96	97	99
c1ccc(-c2csc3ncnc(NCCCN4CCOCC4)c23)cc1	97	105	97	98	97	94
CCOC(=O)C1=NN(C(=O)c2ccc(OC)cc2)C(O)(c2ccc(Cl)cc2)C1 (configuration not stated)	98	95	96	99	98	100
CCOc1cc(/C=C2\SC(=O)N=C2N)ccc1O	86	90	80	77*	89	87
CCOc1ccc(Br)cc1S(=O)(=O)NC(=O)c1ccccc1	100	94	96	100	95	99
CCC(Sc1nc(-c2ccccc2)cc(=O)[nH]1)C(=O)O (configuration not stated)	94	96	93	96	94	94
O=C(O)c1ccc(CNCc2ccc(F)cc2)cc1	86	94	85	83	80	79*
O=C(Nc1sc2c(c1C(=O)O)CCCCC2)c1ccccc1	82	89	81	80	77*	78*
COCc1c(C)cc(C)c(/C=N/O)c1C	98	94	97	101	96	99
Cc1cc(-c2nnc3n2N=C(c2ccc(-c4ccccc4)cc2)CS3)n[nH]1	78*	87	79*	75*	81	76*
COc1cc(/C=N/NC(=O)C(Cc2c[nH]c3ccccc23)NC(=O)OCC(C)C)cc([N+](=O)[O-])c1O (configuration not stated)	88	91	87	88	88	89
COc1ccc(CCNC(=O)CO/N=C/c2cc3c(cc2Br)OCO3)cc1OC	92	97	92	97	94	91
O=[N+]([O-])c1cc(Cc2ccccc2)cc(C=Nc2ccc(N3CCOCC3)cc2)c1O	77*	71*	64*	75*	62*	78*
COc1ccc(N=C2NC(=O)/C(=C/c3ccc(O)c(OC)c3)S2)cc1	92	100	93	90	95	96

Bioassay records: PubChem, NMMLSC
